Data: PubChem BioAssay AID651687 (Broad Institute, 2012)
“And” between values parts separate entries of the source, which are not always exact repeats. Equal values may be shown once. Screen size: about 350,000 compounds; about 600 (0.17%) were called active.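 The calls were made as follows: active = every replicate shows inhibition of at least 40%; inconclusive = mean inhibition at least 40% but some replicate below; inactive = the rest.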 The sample as a whole holds a higher share of actives than the screen did. A structure can be active in one record and inactive in another.

Assay: inhibitors of PGC1a acetylation signal, primary screen, cell-based, U2OS, AlphaScreen, inhibitor mode (AID 651687);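 also: 0% = neutral control wells and 100% = positive control wells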
Conditions: AlphaScreen anti-acetyl-lysine, at 15.6 µM, stronger effect = higher value, with virally co-expressed GCN5 acetyltransferase
In the case of C[C@@H]1CCCCO[C@@H](CN(C)C(=O)c2ccccc2)[C@H](C)CN([C@@H](C)CO)C(=O)c2cc(NS(C)(=O)=O)ccc2O1, the inhibition is reported as -1.5% (inactive). With COc1cc(NC(=O)c2[nH]cnc2C(N)=O)cc(C(=O)Nc2cccc(C(F)(F)F)c2)c1 the inhibition was 62.8% (active). With CC(C)CC#Cc1ccc2c(c1)O[C@H](CN(C)C(=O)C1CC1)[C@@H](C)CN([C@@H](C)CO)S2(=O)=O the inhibition was 3.73% (inactive). For O=C(C[C@@H]1CC[C@@H](NC(=O)c2cccnc2)[C@H](CO)O1)NCCN1CCCCC1, the inhibition was 6.21% (inactive). For COCC(=O)N1CC2(CN(C(=O)c3cccnc3)C2)c2c([nH]c3cc(OC)ccc23)[C@H]1CO, the inhibition was 3.03% (inactive). For CC(C)NC(=O)N(C)C[C@H]1Oc2c(NS(C)(=O)=O)cccc2C(=O)N([C@@H](C)CO)C[C@H]1C, the inhibition was 3.18% (inactive). For C[C@H]1CN([C@@H](C)CO)C(=O)c2cc(NC(=O)Nc3ccccc3)ccc2O[C@H]1CN(C)S(C)(=O)=O, the inhibition was -6.24% (inactive). In the case of COCC(=O)N1CC(=O)N2[C@H](C1)[C@@H](c1ccc(C#Cc3cccc(OC)c3)cc1)[C@@H]2CO, the inhibition is reported as -0.955% (inactive). For O=C(C[C@H]1C=C[C@@H](NC(=O)c2cnccn2)[C@H](CO)O1)NCc1ccccc1F, the inhibition was -3.99% (inactive). In the case of O=C(C1CCCC1)N1CC(=O)N2[C@@H](CO)[C@H](c3ccc(C#CC4CCCC4)cc3)[C@@H]2C1, the inhibition is reported as -10.1% (inactive). In the case of CN(C)C(=O)c1cccc(-c2ccc(C3[C@@H]4CN(S(=O)(=O)c5ccc(F)cc5)C[C@H]3N4)cc2)c1 (some centres undefined), the inhibition is reported as -5.35% (inactive) and -8.12% (inactive). With O=C(C[C@@H]1C[C@@H]2c3cc(NC(=O)Nc4ccccc4F)ccc3O[C@@H]2[C@@H](CO)O1)NCCc1ccccc1 the inhibition was 9.83% (inactive). With O=C(C[C@@H]1C=C[C@@H](NS(=O)(=O)c2ccc(F)cc2)[C@@H](CO)O1)NCCN1CCCCC1 the inhibition was 4.96% (inactive). With COc1ccc(-c2ccc(CCC(=O)O)n2NC(=O)c2ccc(C(C)(C)C)cc2)cc1 the inhibition was 43.5% (active). In the case of N#Cc1ccc(-c2ccc(C3[C@@H]4CN(S(=O)(=O)c5ccccc5F)C[C@H]3N4)cc2)cc1 (some centres undefined), the inhibition is reported as -0.54% (inactive) and -4.45% (inactive). In the case of CNC[C@H]1Oc2ccc(NS(=O)(=O)c3ccc(F)cc3)cc2CC(=O)N([C@H](C)CO)C[C@H]1C, the inhibition is reported as -12.8% (inactive). With N#Cc1ccc(-c2ccc(C3[C@@H]4CN(S(=O)(=O)c5ccc(F)cc5)C[C@H]3N4)cc2)cc1 (some centres undefined) the inhibition was -1.35% (inactive) and 58.1% (active). With CN1CCN(CCC(=O)N/N=C/C=C2\N(C)c3ccccc3C2(C)C)CC1 the inhibition was 17.1% (inactive). In the case of Cn1cnc(S(=O)(=O)N2CC[C@@H]3[C@H]2c2cc(C#Cc4cccc(F)c4)ccc2N[C@@H]3CO)c1, the inhibition is reported as -5.83% (inactive). With O=C(Cc1ccccc1)N1CC[C@H]2[C@H](CO)Nc3ccc(-c4ccccc4F)cc3[C@H]21 the inhibition was -17.2% (inactive). In the case of CCCN(C)C[C@H]1Oc2ncc(-c3ccccc3OC)cc2C(=O)N([C@H](C)CO)C[C@H]1C, the inhibition is reported as 7.87% (inactive). For CO[C@H]1CN(C)C(=O)c2ccc(NC(=O)NC(C)C)cc2OC[C@@H](C)N(C(=O)CN(C)C)C[C@H]1C, the inhibition was 9.74% (inactive). In the case of C[C@H]1CN([C@@H](C)CO)S(=O)(=O)c2ccc(C#CC3(O)CCCC3)cc2O[C@@H]1CN(C)C(=O)Nc1cccc(F)c1, the inhibition is reported as -10% (inactive). For Cc1noc(C)c1NC(=O)Nc1ccc2c(c1)CC(=O)N([C@@H](C)CO)C[C@@H](C)[C@H](CN(C)C(=O)NC1CCCCC1)O2, the inhibition was 0.249% (inactive). With COCCCNC(=O)[C@@]1(Cc2ccccc2)COC(c2ccc(OCCCO)cc2)=N1 the inhibition was 4.46% (inactive). With COc1ccccc1S(=O)(=O)N[C@@H]1C=C[C@H](CC(=O)N2CCN(C)CC2)O[C@@H]1CO the inhibition was 6.82% (inactive). With CN1/C(=C\C=C2\N=C(c3ccc(F)cc3)OC2=O)C(C)(C)c2ccccc21 the inhibition was -0.203% (inactive). In the case of CN1c2ccc(C#Cc3ccccc3F)cc2[C@@H]2[C@@H](CCN2C(=O)Cc2cccnc2)[C@H]1CO, the inhibition is reported as -8.75% (inactive). In the case of COc1ccc(S(=O)(=O)N(C)C[C@@H]2Oc3ccc(NC(=O)Cc4cn(C)c5ccccc45)cc3C(=O)N([C@H](C)CO)C[C@H]2C)cc1, the inhibition is reported as -8.14% (inactive). For COc1ccc(NC(=O)Nc2cccc3c2O[C@@H](CN(C)S(=O)(=O)c2ccc(C)cc2)[C@H](C)CN([C@@H](C)CO)C3=O)cc1, the inhibition was 3.27% (inactive). For C[C@H](CO)N1C[C@H](C)[C@@H](CN(C)S(=O)(=O)c2cccs2)OCc2ccccc2-c2ccccc2C1=O, the inhibition was -0.156% (inactive). For COC(=O)C[C@H]1CC[C@@H]2[C@@H](COc3ccc(NC(=O)Nc4ccc(Cl)cc4)cc3C(=O)N2C)O1, the inhibition was -4.91% (inactive). For C[C@@H]1CCCCO[C@H](CN(C)C(=O)c2ccccc2)[C@@H](C)CN([C@H](C)CO)C(=O)c2cc(NC(=O)c3ccccc3)ccc2O1, the inhibition was 5.89% (inactive). In the case of CCCN1C[C@@H](C)[C@@H](OC)CN(C)C(=O)c2cc(NC(=O)C3CCC3)ccc2OC[C@H]1C, the inhibition is reported as -10.1% (inactive). With C[C@@H]1CN([C@@H](C)CO)C(=O)c2cc(NS(C)(=O)=O)ccc2O[C@H]1CN(C)C(=O)Nc1ccc(F)cc1 the inhibition was 0.678% (inactive). For C[C@H](CO)N1C[C@H](C)[C@@H](CN(C)C(=O)Cc2ccccn2)Oc2cc(-c3cccc(C(=O)N(C)C)c3)ccc2S1(=O)=O, the inhibition was 0.377% (inactive). In the case of O=C(c1snnc1-c1ccccc1)N1CCOCC1, the inhibition is reported as 17.2% (inactive). In the case of CCC(=O)N(C)C[C@H]1Oc2cc(-c3ccc(C)cc3)ccc2S(=O)(=O)N([C@@H](C)CO)C[C@H]1C, the inhibition is reported as -11.2% (inactive). For CN(C)CC(=O)Nc1ccc2c(c1)[C@H]1C[C@H](CC(=O)NCc3ccc4c(c3)OCO4)O[C@@H](CO)[C@H]1O2, the inhibition was -4.35% (inactive).
